The text below walks through data of PubChem BioAssay AID1645849 (National Center for Advancing Translational Sciences (NCATS), 2021).

Records with an inconclusive call do not appear. A call without a number means that no potency is given here. Calls of active or inactive are those of the source. The call rests on the fitted dose curve; in most records, active means well fitted inhibition curve with a large enough effect in the repeat runs; inconclusive means weak or mixed curves; inactive means no such curve, though single readings can be large or run the other way.

The test in a line: Comparison of Janus kinase inhibitors to block the type I interferon pathway in human skeletal muscle cells: JAK inhibition assay. The source says: Assay Submitter: Travis B. Kinder Ph.D.
National Center for Advancing Translational Sciences (NCATS)
The family of Janus kinases (JAK1, JAK2, JAK3, TYK2) mediate signal transduction from cytokine receptors through phosphorylation and activation of intracellular signaling pathways and transcription factors. Small molecule antagonists of JAKs (jakinibs) have been developed with varying selectivity for the use in malignancies and immune regulation. […] We have assayed a library of 48 jakinibs for their ability to inhibit the JAK1/TYK2-dependent type I interferon (IFN) - major histocompatibility complex (MHC) class I pathway in human skeletal muscle cells genome-engineered to fuse a pro-luminescent HiBiT peptide to endogenous MHC class I.
The assay utilized CRISPR/Cas9 genome-engineered immortalized human myoblasts, C25cl48, where a pro-luminescent reporter HiBit was fused to the C-terminus of endogenous MHC class I allele HLA-B*08:01 (HLA-B HiBit myoblasts) (Kinder et al., 2020). […] After 24 hrs of treatment, cells were assayed by Nano-Glo HiBiT Lytic Detection System (Promega) and luminescence measured by a ViewLux 1430 Ultra HTS (Perkin Elmer). […]
7; Detector; 5 sec; Measure luminescence with ViewLux 1430 Ultra HTS (Perkin Elmer). […]

For `CC(C)(O)/C=C\C(=O)[C@](C)(O)[C@H]1[C@H](O)C[C@]2(C)[C@@H]3CC=C4[C@@H](C=C(O)C(=O)C4(C)C)[C@]3(C)C(=O)C[C@@]12C`, the Potency is 5.65 µM (active).
The entry for `CC1CCCCCC(=O)c2c(O)cc(O)cc2CC(=O)O1` (configuration not stated) is “inactive”.
